Test results published in publication PMC4552634, “A New Set of Chemical Starting Points with Plasmodium falciparum Transmission-Blocking Potential for Antimalarial Drug Discovery” (PLoS ONE, 2015).
In all, about 13,000 compounds went through this assay and about 3,200 (25%) showed an effect of 50% or more. The list shows a part of the results.

tested on: P. falciparum stage V gametocytes; design: BacTiter-Glo ATP luminescence viability of purified stage V gametocytes in 384-well plates, per cent inhibition versus DMSO; conditions: 48 h, 5 µM; inhibitor

| Compound | % Inhibition [%] |
| --- | --- |
| O=C(O[C@H]1CN[C@H](C#Cc2cc3ncnc(Nc4ccc5c(ccn5S(=O)(=O)c5cccs5)c4)c3s2)C1)N1CCOCC1 [TCMDC-134691] | 26.92 |
| CCOc1cc(C)ccc1N(C1CCN(CCCCNC(=O)c2ccc(-c3ccc(C(F)(F)F)cc3)cc2)CC1)S(=O)(=O)c1ccccc1 [TCMDC-138637] | 32.99 |
| COc1ccccc1CN1CCC(NC(=O)c2ccc(-c3ccc(N(C)C)cc3)s2)CC1 [TCMDC-134357] | 85.69 |
| Cc1cc(N)c2cc(NC(=O)CCC(=O)Nc3ccc4nc(C)cc(N)c4c3)ccc2n1 [TCMDC-139503] | 21.97 |
| CCCNC[C@@H](O)[C@H](Cc1ccccc1)NC(=O)c1cc2c3c(c1)c(CC)cn3CCS(=O)(=O)N2C [TCMDC-135863] | 78.77 |
| CCCCCCN(CCCCCC)CCCCNc1c2ccc(Cl)cc2nc2ccc(OC)cc12 [TCMDC-137520] | 100.6 |
| Cc1cc(N)c2cc(NC(=O)c3cc4ccccc4s3)ccc2n1 [TCMDC-139336] | 120.6 |
| CCc1sc(N2CCC(C)CC2)nc1C(=O)Nc1ccc(F)cc1C(F)(F)F [TCMDC-134663] | -1.278 |
| O=C(NCc1ccc(Cl)c(Cl)c1)c1cccc(C2CCCN(Cc3ccc4nc[nH]c4c3)C2)c1 (stereo not shown) [TCMDC-133067] | -29.33 |
| CC1(C)N=C(N)N=C(N)C1c1ccc(Cl)cc1 (stereo not shown) [TCMDC-137610] | 17.18 |
| CC1(C)N=C(N)N=C(N)N1OCCCc1cc(Cl)c(Cl)cc1Cl [TCMDC-131696] | 1.916 |
| O=C(Cc1ccc(NC(=O)c2ccc(O)c(-c3ccc(Cl)c(Cl)c3)c2)cc1)NCCN1CCOCC1 [TCMDC-140853] | -3.124 |
| Cc1cc(N[C@@H](Cc2ccccc2)C(=O)NCCc2ccccc2)nc(NCCc2ccccc2)n1 [TCMDC-134776] | 144.5 |
| Clc1ccc(-c2nc3ccc(-c4ccc5nc(-c6ccc(Cl)cc6)[nH]c5c4)cc3[nH]2)cc1 [TCMDC-123460] | 1.652 |
| COc1ccc(-c2nc(NC(=O)CS(=O)(=O)c3ccc(C)cc3)sc2C)cc1 [TCMDC-124318] | 31.51 |
| Cc1ccccc1NC1=NC(=S)N(c2cccc(C(F)(F)F)c2)C12CCC(C(C)(C)C)CC2 (stereo not drawn) [TCMDC-125677] | 20.36 |
| O=C(Cc1cnc[nH]1)Nc1cccc(-c2ccc(-c3nc4ccc(F)cc4[nH]3)cc2)c1 [TCMDC-136946] | 4.671 |
| O=C(Nc1ccccc1)N(Cc1ccc(-c2ccc(CNCc3ccc4c(c3)OCO4)cc2)cc1)C1CCN(Cc2ccccc2)CC1 [TCMDC-140604] | 20.36 |
| O=C(Cc1ccccc1)NC(c1ccco1)c1cc(Cl)c2cccnc2c1O (stereo not drawn) [TCMDC-125561] | -24.24 |
| Cc1noc(C)c1-c1cccc(CNCc2ccc(-c3ccc(-c4nc5cc(F)ccc5[nH]4)cc3)cc2)c1.O=C(O)C(F)(F)F [TCMDC-133057] | 12.39 |
| CC(O)C1CCCCN1C(=O)c1cccc(-c2ccc(-c3nc4ccccc4[nH]3)s2)c1 (stereo not shown) [TCMDC-132332] | 27.09 |

| Compound | % Inhibition [%] |
| --- | --- |
| S=C(NCCCCCN1CCC(c2c[nH]c3ccccc23)CC1)Nc1cc(Cl)cc(Cl)c1 [TCMDC-139171] | -46.2 |
| O=C(NCc1cccc2ccccc12)[C@@H]1CCCN1C(=O)c1ccc(O)c(-c2ccc(Cl)c(Cl)c2)c1 [TCMDC-140876] | 16.61 |
| CN(C)c1ccc(-c2csc(C(=O)NC3CCCCN(Cc4ccc(C(C)(C)C)cc4)C3)c2)cc1 (stereo not drawn) [TCMDC-134470] | 63.14 |
| COc1ccc2ncc(F)c(CCN3CC[C@@H](CNCc4nc5c(cc4C)SCC(=O)N5)C3)c2n1 [TCMDC-136056] | 97.91 |
| c1ccc(COc2ccc(Nc3ncnc4cnc(-c5ccc(CNc6cccnc6)o5)cc34)cc2)cc1 [TCMDC-137776] | 19.44 |
| CN(C)C(=O)n1cnc(S(=O)(=O)N(C)c2ccc(Cl)cc2)n1 [TCMDC-134395] | 5.684 |
| Cc1nccn1CCNC(=O)CN1CCC2(CCC1=O)CC(=O)c1ccccc1O2 (stereo not shown) [TCMDC-125379] | -42.89 |
| Cc1nc(N)nc(N)c1OCCCCCCOc1ccccc1 [TCMDC-131354] | -4.555 |
| Cc1cc(Nc2ncc(Cl)c(Nc3ccccc3C(N)=O)n2)n[nH]1 [TCMDC-134170] | -34.04 |
| Cc1ccc(-c2cc(C(=O)Nc3ccc(S(=O)(=O)N4CCOCC4)cc3)[nH]n2)c(O)c1C [TCMDC-124306] | 74.46 |
| COc1cccc(C2CCN(CCN3CCC(CNC(=O)c4ccc(-c5ccc(C(F)(F)F)cc5)cc4)CC3)CC2)c1 [TCMDC-138830] | 71.94 |
| C=C(C)CSc1nc2c(c(=O)n1CCc1ccccc1)C1(CCCC1)Cc1ccccc1-2 [TCMDC-123892] | 66.35 |
| CCCCN(CCCC)CCCN(CCCN(CCCC)CCCC)c1cc(C)nc(Nc2ccc(Cl)cc2)n1 [TCMDC-137487] | 97.2 |
| COc1ccc(-c2cc(Nc3nc(-c4cccc(Cl)c4)nc4ccccc34)ccn2)cc1 [TCMDC-138867] | -54.58 |
| Cc1cccc2[nH]c(=O)c([N+](=O)[O-])c(O)c12 [TCMDC-131384] | -28.29 |
| COc1cc(-c2cc(-c3ccc(OCCN(C)C)cc3)[nH]c2-c2ccncc2)ccc1Cl [TCMDC-141251] | -2.677 |
| CS(=O)(=O)Nc1cccc(-c2cnc3[nH]cc(-c4ccc(CN)cc4)c3c2)c1 [TCMDC-136218] | 33.32 |
| Cn1cncc1C(=O)Nc1cccc(-c2ccc(-c3nc4cc(F)ccc4[nH]3)s2)c1 [TCMDC-137066] | 61.93 |
| CC(=O)c1c(Cc2ccccc2Cl)c[nH]c1C [TCMDC-125433] | -14.2 |
| Cc1cccc2[nH]c(-c3cccc(-c4ccc(NC(=O)CN5CCN(C)CC5)cc4)c3)nc12 [TCMDC-136983] | 81.12 |
| CCOc1ccc(Br)cc1/C=C/C(=O)Nc1ccc2c(c1)C1CCC2N1C (stereo not shown) [TCMDC-134191] | -33.77 |

| Compound | % Inhibition [%] |
| --- | --- |
| CS(=O)(=O)CCNCc1nc(-c2ccc3c(Nc4ccc(Oc5ccccn5)cc4)ccnc3c2)cs1 [TCMDC-138438] | -37.4 |
| CCCCSc1nc2c(c(=O)n1Cc1ccco1)C1(CCCCC1)Cc1ccccc1-2 [TCMDC-123896] | -14.5 |
| COc1ccc2nccc([C@@H](O)CN3CCC(NC(=O)c4ccc(CN5CCN(c6cccc(C)c6)CC5C)cc4)CC3)c2c1 (stereo partly shown) [TCMDC-140999] | -29.97 |
| CCOc1cc(C)ccc1C1CCN(CCCCNC(=O)c2nc(-c3ccc(C(F)(F)F)cc3)[nH]c2C)CC1 [TCMDC-138585] | -10.92 |
| COc1cccc(CN2Cc3ccccc3OC3(CCN(Cc4c[nH]c5cnccc45)CC3)C2)c1 [TCMDC-133378] | 19.44 |
| CN(C)CC(=O)Nc1ccc(Nc2nccc(NCC(O)c3ccccc3)n2)cc1 (stereo not shown) [TCMDC-136466] | -80.24 |
| Nc1nc(-c2ccc3c(Nc4ccc(F)c(Cl)c4)ccnc3c2)cs1 [TCMDC-138353] | 24.85 |
| CC1CCCN1Cc1cccc(-c2ccc(C(=O)NCCOc3ccccc3)s2)c1 (stereo not shown) [TCMDC-133066] | -6.821 |
| Cc1c(S(=O)(=O)Nc2ccc3nccc(N4CC(C)NC(C)C4)c3c2)sc2ccc(Cl)cc12 (stereo not shown) [TCMDC-139464] | 2.238 |
| O=C(Nc1cccc(F)c1)N1CCC(CN2CCOC(c3ccccc3)(c3ccccc3)C2)CC1 [TCMDC-136345] | 66.91 |
| COc1ccc(C2=C(Nc3ccc4oc5ccccc5c4c3)c3ccccc3C2=O)cc1 [TCMDC-125672] | 2.294 |
| O=[N+]([O-])c1ccc(N2CCCN(C(=S)Nc3ccc(F)cc3Br)CC2)nc1 [TCMDC-124054] | 81.59 |
| O=C(NC1CCC(CCN2Cc3ccc(Br)cc3C2)CC1)c1cccc(-c2cccnc2)c1 (stereo not shown) [TCMDC-139603] | 36.86 |
| Clc1cc(Nc2ncnc3sc(C#C[C@H]4CCCN4)cc23)ccc1OCc1cccnc1Cl [TCMDC-134849] | 8.343 |
| O=C(Nc1cccc(-c2cccc(CN3CCCC3)c2)c1)c1ccc(Cl)cc1 [TCMDC-132654] | 19.28 |
| Cc1cccc2[nH]c(-c3cccc(-c4ccc(NC(=O)Nc5ccsc5)cc4)c3)nc12 [TCMDC-133211] | 22.09 |
| COc1ccc2nccc([C@@H](O)CN3CCC(NCc4cc5cccc(O)c5c(=O)[nH]4)CC3)c2c1 [TCMDC-141223] | 13.37 |
| COc1ccc2nccc([C@@H](O)CN3CCC(NC(=O)C(c4cc5ccccc5o4)N4CCN(c5ccccc5OC)CC4)CC3)c2c1 (stereo partly drawn) [TCMDC-140991] | 13.75 |
| CC(=O)Nc1cc(C(=O)Nc2cccc(-c3csc(-c4nc5ccccc5[nH]4)c3)c2)ccc1C [TCMDC-132397] | -24.51 |
